# The supplement of paper PMC13380429
# System: Vero E6 infected with SARS-CoV-2
# Assay: SARS-CoV-2 infection rate relative to infected DMSO; higher = more infection, active = 60 or less
# Settings: 24 h
row,Compound,SARS-CoV-2 infection rate
1,C/C(=C\CNc1ncnc2[nH]cnc12)CO [zeatin] (10 µM),106% (inactive)
2,COc1ccc(-c2coc3cc(O)cc(O)c3c2=O)cc1 [4-methylgenistein] (10 µM),103% (inactive)
3,O=C(O[C@@H]1Cc2c(O)cc(O)cc2O[C@@H]1c1ccc(O)c(O)c1)c1cc(O)c(O)c(O)c1 [epicatechin-gallate-(-)] (10 µM),100% (inactive)
4,Cn1cc(-c2ccc(S(=O)(=O)n3ccc(/C=C/C(=O)Nc4ccccc4N)c3)cc2)cn1 (10 µM),105% (inactive)
5,CC(C)S(=O)(=O)NC[C@H](C)c1ccc(-c2ccc(CCNS(C)(=O)=O)cc2)cc1 [mibampator] (10 µM),93% (inactive)
6,CCOc1ccccc1C(N)=O [ethenzamide] (10 µM),118% (inactive)
7,CCOC(=O)Nc1ccc(NCc2ccc(F)cc2)nc1N [flupirtine] (10 µM),99% (inactive)
8,CC[C@@H]1Cn2c(c3nc(-c4ccccc4)nc-3n(C)c2=O)N1 (10 µM),90.5% (inactive)
9,CN(C)CCOC1=Cc2ccccc2Sc2ccc(Cl)cc21 [zotepine] (0.833333 µM),106% (inactive)
10,Fc1ccc(CNc2ncnc3ccc(F)cc23)cc1 [spautin-1] (10 µM),117% (inactive)
11,CC[C@@H]1C(=O)N(C)c2cnc(Nc3ccc(C(=O)N[C@H]4CC[C@H](N5CCN(CC6CC6)CC5)CC4)cc3OC)nc2N1C(C)C [volasertib] (10 µM),104% (inactive)
12,O=C(Nc1ccccc1)OCC(CN1CCCCC1)OC(=O)Nc1ccccc1 (stereo not given) [diperodon] (10 µM),108% (inactive)
13,N#Cc1c(O)c2c(-c3ccc(-c4ccccc4O)cc3)csc2[nH]c1=O (10 µM),106% (inactive)
14,NCC1(CC(=O)O)CCCCC1 [gabapentin] (10 µM),109% (inactive)
15,CC(O)(P(=O)(O)O)P(=O)(O)O [etidronic-acid] (10 µM),103% (inactive)
16,CCCCNc1c(C(=O)OCC)c(C)nc2c1cnn2CC [tracazolate] (10 µM),92.5% (inactive)
17,O=C(OC[C@H]1O[C@@H](OC(=O)c2cc(O)c(O)c(OC(=O)c3cc(O)c(O)c(O)c3)c2)[C@H](OC(=O)c2cc(O)c(O)c(OC(=O)c3cc(O)c(O)c(O)c3)c2)[C@@H](OC(=O)c2cc(O)c(O)c(OC(=O)c3cc(O)c(O)c(O)c3)c2)[C@@H]1OC(=O)c1cc(O)c(O)c(OC(=O)c2cc(O)c(O)c(O)c2)c1)c1cc(O)c(O)c(OC(=O)c2cc(O)c(O)c(O)c2)c1 [tannic-acid] (10 µM),114% (inactive)
18,O=C(O)c1ccccc1C(=O)Nc1ccc(-c2ccccc2)cc1 [kartogenin] (10 µM),97.5% (inactive)
19,COc1ccc(C(=O)/C(Cc2cc(OC)c(OC)c(OC)c2)=C(\C(=O)O)c2ccc3c(c2)OCO3)cc1 (10 µM),69% (inactive)
20,COc1ccc(S(=O)(=O)Nc2c(C)cc(C)cc2C)cc1 (10 µM),80.5% (inactive)

row,Compound,SARS-CoV-2 infection rate
1,Nc1ccn([C@@H]2O[C@H](CO)[C@@H](O)[C@@H]2O)c(=O)n1 [cytarabine] (0.833333 µM),97% (inactive)
2,CC(ONC(=O)c1cc(C(F)(F)F)cc(C(F)(F)F)c1)C(=O)Nc1ccc(Cl)cc1 (stereo not given) (10 µM),89.5% (inactive)
3,CC[C@H]1OC(=O)[C@@](C)(F)C(=O)[C@H](C)[C@@H](O[C@@H]2O[C@H](C)C[C@H](N(C)C)[C@H]2O)[C@](C)(OC)C[C@@H](C)C(=O)[C@H](C)[C@H]2N(CCCCn3cc(-c4cccc(N)c4)nn3)C(=O)O[C@]12C [solithromycin] (10 µM),104% (inactive)
4,O=C(CBr)N1CC([N+](=O)[O-])([N+](=O)[O-])C1 (10 µM),116% (inactive)
5,CN(C)c1ccc2nc3ccc(=[N+](C)C)cc-3sc2c1 [methylene-blue] (0.833333 µM),104% (inactive)
6,NS(=O)(=O)c1ccc(C(=O)O)cc1 [carzenide] (10 µM),102% (inactive)
7,O=C1OC(CN2CCOCC2)CN1/N=C/c1ccc([N+](=O)[O-])o1 (stereo not given) [furaltadone] (10 µM),97% (inactive)
8,COc1cn(-c2ccc(-n3cccn3)cc2F)nc(-c2ccnn2-c2ccccc2)c1=O (10 µM),112% (inactive)
9,Fc1ccc(C(OCCN2CCN(C/C=C/c3ccccc3)CC2)c2ccc(F)cc2)cc1 (10 µM),65.5% (inactive)
10,CC(=O)N1CCN(CCOc2ccc(C3CCN(C4=Nn5c(nnc5C(F)(F)F)CC4)CC3)cc2)CC1 (0.833333 µM),98.5% (inactive)
11,Cc1ccccc1NC(=O)Nc1ccc(CC(=O)N(C)[C@@H](CC(C)C)C(=O)NCC[C@H](NC(=O)[C@@H]2CCCN2S(=O)(=O)c2cc(Cl)cc(Cl)c2)C(=O)O)cc1 (10 µM),91% (inactive)
12,Nc1ncnc2c1ncn2[C@@H]1O[C@@H]2COP(=O)(O)O[C@H]2[C@H]1O [cyclic-AMP] (10 µM),86.5% (inactive)
13,COc1cc(C(=O)N(CC[C@H]2CCCN2C)C/C(C)=C/c2ccccc2F)cc(OC)c1OC (racemic) (10 µM),108% (inactive)
14,FC(F)(F)c1ccccc1-c1cc(C(F)(F)F)c2[nH]c(C3=NOC4(CCCCC4)C3)nc2c1 (10 µM),104% (inactive)
15,N#Cc1cccc(-c2c[nH]c3ncnc(N4CCOCC4)c23)c1 (10 µM),108% (inactive)
16,Cc1occc(=O)c1[O-].Cc1occc(=O)c1[O-].[O]=[V+2] [bis(maltolato)oxovanadium(IV)] (10 µM),106% (inactive)
17,CCc1nc(C(N)=O)c(Nc2ccc(N3CCC(N4CCN(C)CC4)CC3)c(OC)c2)nc1NC1CCOCC1 [gilteritinib] (0.833333 µM),91.5% (inactive)
18,OCCNC1CCCc2c1[nH]c1ccc(-c3ccccc3)cc21 (stereo not given) [casin] (0.833333 µM),102% (inactive)
19,COc1ccc(CCNCc2ccc(OCc3ccc(Cl)nc3)c(OC)c2)cc1OC (10 µM),98% (inactive)
20,CCCCCCCCCCCCCCCCCC(=O)OC[C@@H](O)[C@H]1OC[C@H](O)[C@H]1O [sorbitan-monostearate] (10 µM),97.5% (inactive)
